Compound activity: PubChem BioAssay, National Center for Advancing Translational Sciences (NCATS)
BRCA1 expr act = BRCA1 expression activation | actives 1.1% (n = 380,000) | MCF7-BRCA1-FFLuc reporter, luminescence, 48 h; response scale: scaled: vehicle 0%, 10 µM genistein 100% | Potency, µM (series often up to 46.1 µM), without a hit: at the top dose activation, usual class: activators; note: potency is the fitted concentration of half-maximal effect; nearly all actives have a fitted effect of over 80% in size
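Luminescence from a BRCA1-driven firefly luciferase in MCF7 cells was the read-out, taken 15 min after substrate addition following 48 h compound exposure at 37 °C. Data were normalized to a 10 microM genistein control and DMSO vehicle.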
Gal4-VP16 FLuc = counter-screen for ROR gamma inhibitors: Gal4-VP16 reporter; Drosophila S2 Gal4-VP16 UAS-luciferase, luminescence, 20 h; AID 2546; Potency, µM (doses to about 53.6 µM), for inactives: top-dose activity, negative = inhibition, actives largely listed as inhibitors; actives 3.5% (n = 310,000);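 note: Gal4-VP16 expression switched on by copper sulfate through the metallothionein promoter; potency is the fitted concentration of half-maximal effect; % is set by controls: 0 for no effect and ±100 for the full control effect; nearly all actives have a fitted effect of over 50% in size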
p53 reactivator = mutant p53 re-activation in reporter cells; Potency, µM (top dose mostly 92.2 µM), inactives show at the top dose activity change, positive = activation, usual class: activators; H1299 p53-A138V BP100-luciferase reporter, luminescence, 24 h; actives 0.063% (n = 320,000); note: potency is the fitted concentration of half-maximal effect; % of control where 0% means no effect; nearly all actives have a fitted effect of over 45% in size
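p53-null H1299 cells stably carrying temperature-sensitive p53-A138V and a BP100-luciferase reporter were pinned with compounds (4-point, 1:5 series) and held 24 hrs at 37 deg C. Luminescence was read 10 min after detection reagent.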
Giardia kill = Giardia lamblia killing; Giardia lamblia trophozoite viability; activity change, % at 7.66 µM, hits read low; actives 0.15% (n = 340,000); AID 540267; in the data active = activity change below about -80%; inconclusive = between about -30% and that limit;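 note: parasites exposed to compound for two days anaerobically before the ATP read; % is set by controls: 0 for no effect and ±100 for the full control effect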
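Luminescence from cellular ATP indicates surviving trophozoites (100 cells/well) following 48 hrs anaerobic compound treatment at 37 deg C; signal develops 15-30 min at room temperature.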
RORgamma inh = ROR gamma (mouse) transcription inhibition | Potency, µM (top dose mostly 53.6 µM), without a hit: at the top dose activity change, negative = inhibition, actives largely listed as inhibitors | P51450 | AID 2551 | Drosophila S2 Gal4-RORgamma UAS-luciferase reporter, 20 h | actives 5.4% (n = 310,000); note: potency is the fitted concentration of half-maximal effect; % is set by controls: 0 for no effect and ±100 for the full control effect; nearly all actives have a fitted effect of over 60% in size
Target sequence (P51450 whole entry, looked up, the tested form may be a part): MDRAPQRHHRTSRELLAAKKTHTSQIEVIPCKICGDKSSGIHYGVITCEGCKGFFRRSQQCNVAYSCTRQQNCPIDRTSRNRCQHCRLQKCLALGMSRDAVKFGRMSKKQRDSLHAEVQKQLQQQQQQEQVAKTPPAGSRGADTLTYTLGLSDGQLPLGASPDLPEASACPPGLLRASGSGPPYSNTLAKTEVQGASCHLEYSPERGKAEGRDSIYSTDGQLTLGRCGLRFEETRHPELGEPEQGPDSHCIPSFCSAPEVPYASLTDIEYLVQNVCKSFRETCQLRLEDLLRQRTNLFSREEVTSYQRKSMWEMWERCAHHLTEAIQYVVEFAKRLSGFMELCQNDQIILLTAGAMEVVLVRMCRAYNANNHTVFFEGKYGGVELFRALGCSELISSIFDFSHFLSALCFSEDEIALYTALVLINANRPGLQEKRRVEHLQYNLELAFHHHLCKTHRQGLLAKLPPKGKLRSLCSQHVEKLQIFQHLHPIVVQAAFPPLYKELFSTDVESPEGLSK
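Read-out: Photinus luciferase luminescence; inhibitors lower reporter signal. Insect Schneider cells with Gal4-ROR gamma fusion under metallothionein promoter, UAS reporter; 700 uM final copper sulfate induction, 20 hr, ambient temperature.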
ELG1 repair inh = ELG1-dependent DNA repair inhibition. HEK293T ELG1-luciferase reporter, luminescence, 16 h; DNA damage induced by 5-fluorouridine. Potency, µM (doses to about 46.1 µM), for inactives: at the top dose activity change, negative = inhibition, usual class: inhibitors. actives 2.3% (n = 330,000). AID 504467; note: potency is the fitted concentration of half-maximal effect; % is set by controls: 0 for no effect and ±100 for the full control effect; nearly all actives have a fitted effect of over 55% in size
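Overnight (16 hr) co-exposure of 2,000 cells/well to 5-fluorouridine and compound at 37 °C preceded detection. Luciferase was quantified via ONE-Glo luminescence; loss of signal denotes inhibition.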
* marks the source's active call; other numbers are inactive results; ? = inconclusive; nt = no result given; [ ] = another dose, or the depositor's remark. The list is not random: actives were taken first. Their share in the collection is about 7.6%. Unless noted, calls come from the whole dose curve; as a rule, active = well fitted curve in the direction sought with a large enough effect; inconclusive = small, poorly fitted or top-dose-only effect, or another doubt; inactive = no such curve, though single readings can be large; an effect the other way counts as inactive or inconclusive.

SMILES	BRCA1 expr act	Gal4-VP16 FLuc	p53 reactivator	Giardia kill	RORgamma inh	ELG1 repair inh
C=CCn1c(-c2ccccc2)c[nH]c1=S	83%	?	?	-1	-29%	?
Cn1c(=O)c2c(nc(Cl)n2CCOc2ccccc2)n(C)c1=O	-21%	?	-6%	25	?	9.2µM*
Cc1ccccc1-n1c(SCC(=O)c2c(N)n(C)c(=O)n(C)c2=O)nnc1-c1cccnc1	1%	1%	-5%	7	3%	?
CNC(=S)N1N=C(c2ccc(Br)cc2)CC1c1ccc(N(C)C)cc1 (configuration not stated)	4%	0%	-4%	-2	?	-13%
Cc1ccc(C(=O)NC(=S)Nc2ccc(CN3CCOCC3)cc2)cc1	15%	?	-9%	9	14µM*	1%
O=S(=O)(c1ccc(C(F)(F)F)cc1)N1CCCN(c2ccc(C(F)(F)F)cn2)CC1	-5%	6%	1%	-17	37%	?
COc1ccccc1NS(=O)(=O)c1cccc(C(=O)NNC(=O)c2ccc(=O)[nH]c2)c1	11%	nt	3%	7	nt	7%
O=C(NNC1=Nc2ccccc2SC1)c1ccccc1F	-17%	0.71µM*	13%	2	0.89µM*	5.8µM*
CCN(CC)C(=O)CSc1nc2ccc(NC(=O)CSc3nnc(COc4ccccc4C)n3C)cc2s1	3%	4%	-4%	-4	-14%	8.2µM*
COc1ccc2cc(C(=O)c3ccccc3)c(=O)oc2c1	74%	-8%	?	?	31%	?
Cc1ccc(C(=O)CSC2=C(C#N)C(c3ccco3)C3=C(CCCC3=O)N2)cc1 (configuration not stated)	-52%	-3%	-1%	13	32%	6.5µM*
COc1cccc(N/C(SCc2ccccc2C)=C(/C#N)C(=O)NCc2cccs2)c1	-17%	10%	-7%	-8	-16%	-27%
O=C(NCC1CCN(S(=O)(=O)c2ccccc2)CC1)Nc1ccc(F)cc1	-8%	-5%	-3%	4	38%	-20%
CCC(C)Sc1nnc(CNC(=O)C23CC4CC(CC(C4)C2)C3)n1C1CCCCC1 (configuration not stated)	-44%	?	-9%	5	11µM*	-9%
Cc1cc(C(=O)NCCC2=CCCCC2)ccc1[N+](=O)[O-]	5µM*	8%	7%	0	39%	?
CC(C)CNC(=O)COC(=O)c1c2c(nc3ccccc13)/C(=C\c1cccs1)CC2	-43%	nt	nt	-10	nt	nt
Cc1cccc(NCc2ccc(O)c3ncccc23)c1	-35%	?	-3%	?	6.3µM*	-3%
CCOC(=O)C1(Cc2ccccc2C)CCCN(C(=O)c2ccccn2)C1 (configuration not stated)	32%	1%	6%	-11	-10%	?
COCCSc1ccccc1C(=O)N1CCC(Cc2ccccc2)CC1	-2%	2%	3%	-13	0%	23µM*
CCCCOc1ccccc1NC(=O)C=C(C)C	14%	-3%	2%	-3	-2%	0%
CC1CCCN(C(=O)CSc2nc3ncccc3[nH]2)C1 (configuration not stated)	41%	-17%	5%	1	16%	-5%
Cc1sc2ncnc(NCc3cccs3)c2c1C	-55%	10µM*	-2%	9	-13%	7%
O=[N+]([O-])c1ccc(Nc2ccccc2)c2nonc12	-30%	-9%	4%	?	23%	?
O=C(NCc1cccnc1)/C(=C\c1ccc(-c2cccc(Cl)c2)o1)S(=O)(=O)c1ccccc1	-83%	13µM*	-37%	-10	?	16µM*
Cc1cnc(C(=O)OCC(=O)Nc2sc3c(c2C#N)CCC3)cn1	-13%	nt	6%	18	nt	2%
SMILES	BRCA1 expr act	Gal4-VP16 FLuc	p53 reactivator	Giardia kill	RORgamma inh	ELG1 repair inh
Cc1noc(C)c1-c1ccc2ncnc(NC3CCCc4ccccc43)c2c1 (configuration not stated)	nt	-4%	nt	nt	28µM*	nt
O=C(Oc1ccccc1)N1CCC2(CCCN(c3ccncc3)C2)CC1	nt	-4%	nt	nt	13%	nt
CCN1/C(=C(\O)c2ccccc2)C(=O)c2ccccc2S1(=O)=O	-8%	?	-8%	-1	10µM*	?
Cc1ccc(S(=O)(=O)Nc2ccccc2C=NNC(=O)c2ccncc2)cc1	-14%	nt	nt	nt	nt	nt
S=C(Nc1ccccc1)c1ccccn1	10µM*	2µM*	?	-27	0.63µM*	?
COC(=O)c1c(C)oc2ccc(N(C(=O)c3ccncc3)S(=O)(=O)c3ccc(C)cc3C)cc12	-80%	4.5µM*	-3%	1	?	?
C=C(C(=O)c1ccccc1)C(C)CC(=O)c1ccccc1 (configuration not stated)	-104%	18µM*	-31%	5	?	?
Clc1ccc2c(N/N=C/c3cccnc3)ccnc2c1	38%	?	22%	4	?	?
Cc1cc(-c2nn3c(-c4ccccc4)nnc3s2)c2ccccc2n1	-49%	1%[0.365 µM]	-7%	-12	9%	14%
Cc1ccc(NC(=O)CN(C)C(=O)CCOc2ccccc2C)cc1	-26%	2%	-25%	-6	41%	-4%
O=C(NNC(=S)NC(=O)c1ccccc1)c1cccc([N+](=O)[O-])c1	-52%	11µM*	0%	-17	7.9µM*	-2%
Cc1cc(-c2ccccc2)n(-c2ccccc2)n1	8.9µM*	19%	?	1	18%	?
CCc1ccc(NC(=O)CSc2nc3n[nH]c(C)c3c(=N)n2-c2cccc(OC)c2)cc1	-53%	3%	0%	-2	-2%	10µM*
C/C(N)=C(/C#N)C(=O)CSc1nc2ccccc2c(=O)n1Cc1ccc(C)cc1	-38%	4µM*	-3%	-7	2.5µM*	?
COc1ccc(NC(=O)c2cccc(Cn3cc(Br)c([N+](=O)[O-])n3)c2)c(C)c1	-14%	-28%	-1%	-17	?	?
Cn1cc(C(=O)c2ccc(Cl)cc2Cl)cc1C(=O)N/N=C(\N)COc1ccc(F)cc1	-35%	2.5µM*	3%	0	2.2µM*	-19%
COc1cccc(Nc2nc(CC(C)=O)ns2)c1	11µM*	-7%	13%	6	-9%	?
Cc1cccc(OCC(=O)Nc2cc(C)c(C)cc2O)c1	7%	-28%	3%	4	3.5µM*	13%
COc1ccc(C(CCN)c2ccc3c(c2)OCO3)cc1 (configuration not stated)	-11%	-8%	-1%	-11	-6%	-2%
Cc1[nH]n(-c2ccc([N+](=O)[O-])cc2)c(=O)c1C=NCCc1c(C)[nH]c2ccccc12	-58%	1%	2%	22	17%	26µM*
